Several values for one entry are separate records, joined by “and”; a condition that tells them apart may be missing. Equal entries are not always repeated. Results filed as inconclusive are left out. Activity calls are given as the source filed them. Calls follow the shape of the dose curve; as a rule, active = well fitted inhibition curve with a large enough effect; inconclusive = small, poorly fitted or top-dose-only effect; inactive = flat fitted curve, though single readings scatter. Where a SMILES comes first, the peptide text is derived from it. [ ]: non-standard residue; d: D form. pGlu = O=C1CC[C@@H](C(=O)O)N1; Thz = O=C(O)[C@@H]1CSCN1
Legend:
Assay in all cases: qHTS profiling for inhibitors of Plasmodium falciparum proliferation (AID 504749); also: nearly all actives have a fitted effect of over 60% in size
Details in all cases: P. falciparum in erythrocytes, SYBR Green DNA, 72 h; series mostly up to 28.7 µM
CP325 = system: CP325
How it was run: (§1)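 Quantitative HTS: compounds pinned into medium, infected erythrocytes added (0.3% parasitemia, 2.5% hematocrit), 72 h culture at 37 C under 5% CO2. Saponin/Triton lysis with SYBR Green I, overnight RT, then fluorescence read.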

CP329 = system: CP329
How it was run: as §1

CP335 = system: CP335
How it was run: as §1

DFO2036 = system: DFO2036
How it was run: as §1

DIV14 = system: DIV14
How it was run: as §1

DIV17 = system: DIV17
How it was run: as §1

DIV30 = system: DIV30
How it was run: as §1

Dd2 = system: Dd2
How it was run: as §1

ECU = system: ECU
How it was run: as §1

FAB9 = system: FAB9
How it was run: as §1

GB4 = system: GB4
How it was run: as §1

HB3 = system: HB3
How it was run: as §1

ICS = system: ICS
How it was run: as §1

JCK = system: JCK
How it was run: as §1

N140 = system: N140
How it was run: as §1

P93_24 = system: P93_24
How it was run: as §1

P94_40 = system: P94_40
How it was run: as §1

PAD = system: PAD
How it was run: as §1

PC15 = system: PC15
How it was run: as §1

PC26 = system: PC26
How it was run: as §1

Measured: Potency
Potency is read from the fitted curve at half-maximal effect.

CC1(C)S[C@@H]2[C@H](NC(=O)[C@H](NC(=O)N3CCN(S(C)(=O)=O)C3=O)c3ccccc3)C(=O)N2[C@H]1C(=O)O
inactive: CP325 | CP329 | CP335 | DFO2036 | DIV14 | DIV17 | DIV30 | Dd2 | ECU | FAB9 | GB4 | HB3 | ICS | JCK | N140 | P93_24 | P94_40 | PAD | PC15 | PC26

C#C[C@]1(O)CC[C@H]2[C@@H]3CCc4cc(O)ccc4[C@H]3CC[C@@]21C
inactive: CP325 | CP329 | CP335 | DFO2036 | DIV14 | DIV17 | DIV30 | Dd2 | ECU | FAB9 | GB4 | HB3 | ICS | JCK | N140 | P93_24 | P94_40 | PAD | PC15 | PC26

CCCCCCCCCCCCCCCCCC(=O)O
inactive: CP325 | CP329 | CP335 | DFO2036 | DIV14 | DIV17 | DIV30 | Dd2 | ECU | FAB9 | GB4 | HB3 | ICS | JCK | N140 | P93_24 | P94_40 | PAD | PC15 | PC26

CCOC(=O)c1ccccc1O
inactive: CP325 | CP329 | CP335 | DFO2036 | DIV14 | DIV17 | DIV30 | Dd2 | ECU | FAB9 | GB4 | HB3 | ICS | JCK | N140 | P93_24 | P94_40 | PAD | PC15 | PC26

Nc1ccc(O)c(C(=O)O)c1
inactive: CP325 | CP329 | CP335 | DFO2036 | DIV14 | DIV17 | DIV30 | Dd2 | ECU | FAB9 | GB4 | HB3 | ICS | JCK | N140 | P94_40 | PAD | PC15 | PC26

CCCCCC[C@@H](O)C/C=C\CCCCCCCC(=O)O
inactive: CP325 | CP329 | CP335 | DFO2036 | DIV14 | DIV17 | DIV30 | Dd2 | ECU | FAB9 | GB4 | HB3 | ICS | JCK | N140 | P93_24 | P94_40 | PAD | PC15 | PC26

O=C(O)[C@H](O)[C@@H](O)[C@H](O)[C@H](O)CO
inactive: CP325 | CP329 | CP335 | DFO2036 | DIV14 | DIV17 | DIV30 | Dd2 | ECU | FAB9 | GB4 | HB3 | ICS | JCK | N140 | P93_24 | P94_40 | PAD | PC15 | PC26

O=C1CC[C@@H](C(=O)N2CSC[C@H]2C(=O)O)N1 ([pGlu]-[Thz]-OH)
inactive: CP325 | CP329 | CP335 | DFO2036 | DIV14 | DIV17 | DIV30 | Dd2 | ECU | FAB9 | GB4 | HB3 | ICS | JCK | N140 | P93_24 | P94_40 | PAD | PC15 | PC26

O=C1CN(/N=C/c2ccc(-c3ccc([N+](=O)[O-])cc3)o2)C(=O)N1
inactive: CP325 | CP329 | CP335 | DFO2036 | DIV30 | Dd2 | ECU | FAB9 | HB3 | ICS | JCK | N140 | P94_40 | PAD | PC15

Nc1cc(-c2ccncc2)c[nH]c1=O
inactive: CP325 | CP329 | CP335 | DFO2036 | DIV17 | DIV30 | Dd2 | ECU | FAB9 | GB4 | HB3 | ICS | JCK | N140 | P93_24 | P94_40 | PAD | PC15

c1ccc2sc(SN3CCOCC3)nc2c1
active: ICS 12.6 µM
inactive: CP325 | CP329 | CP335 | DFO2036 | DIV30 | FAB9 | GB4 | HB3 | JCK | P94_40 | PC15 | PC26

CN1[C@@H]2CC[C@H]1CC(OC(c1ccccc1)c1ccccc1)C2 (some centres not stated)
active: DFO2036 12.6 µM | DIV14 2.39 µM and 1.9 µM | DIV17 5.36 µM and 4.26 µM | Dd2 6.31 µM | GB4 8.49 µM | ICS 10 µM and 11.2 µM | JCK 11.2 µM | P94_40 10 µM | PAD 11.2 µM | PC15 10 µM
inactive: CP325 | CP329 | FAB9 | HB3

O=C(OCc1ccccc1)c1ccccc1
inactive: CP325 | CP329 | CP335 | DFO2036 | DIV14 | DIV30 | Dd2 | ECU | FAB9 | GB4 | HB3 | ICS | JCK | N140 | P93_24 | P94_40 | PAD | PC15 | PC26

C=C(Nc1ccc(OCC)cc1)Nc1ccc(OCC)cc1
inactive: CP325 | CP329 | CP335 | DFO2036 | DIV14 | DIV17 | DIV30 | Dd2 | ECU | FAB9 | HB3 | ICS | JCK | N140 | P93_24 | P94_40 | PAD | PC15 | PC26
